Shown are actives, neighbours in structure and some others; about 7.5% of the full set was active somewhere.
KinaseGlo FLuc = blocks Kinase-Glo luciferase, a counter-screen artifact | Kinase-Glo luciferase, ATP luminescence, 8 min | Potency, µM (top dose mostly 38.3 µM), most hits filed as inhibitors | 200,000 compounds, 0.28% hits | Q27757; further: nearly all actives have a fitted effect of over 60% in size
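Substrate mix (final 50 mM imidazole pH 7.2, 50 mM KCl, 7 mM MgCl2, 10 uM ATP, 0.01% Tween 20, 0.05% BSA) plus pin-tool compound, then Kinase-Glo detection mix; 8 min ambient, luminescence read.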
ELG1 genotox = genotoxicity induction in ELG1-luciferase HEK293T cells | AID 504466 | HEK293T ELG1-luciferase reporter, luminescence, 16 h | 330,000 compounds, 1.3% hits | Potency, µM (doses to about 46 µM), hits mostly activators; further: nearly all actives have a fitted effect of over 60% in size
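Reporter readout depends on ELG1 protein level, which increases with genetic stress. After 16 hr compound exposure at 37 °C, luciferase activity was quantified using ONE-Glo.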
SMN2 splice up = enhancers of SMN2 splice variant expression; HEK293 SMN2-luciferase splicing reporter, luminescence, 30-36 h; Potency, µM (highest dose often 46.1 µM), usual class: activators; 210,000 compounds, 2.8% hits; further: nearly all actives have a fitted effect of over 55% in size
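qHTS luciferase splicing reporter: luminescence rises when SMN2 exon 7 is included in transfected HEK293 cells. Compound exposure lasted 30-36 h at 37C, with 4.5 mM final sodium butyrate as control, followed by a ONE-Glo read.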
FLuc modulator = counter-screen for miR-21 project: firefly luciferase inhibitors or activators; purified FLuc, Km substrates, luminescence inhibition; Potency, µM (doses to about 57.5 µM), usual class: inhibitors; 360,000 compounds, 6.9% hits; further: nearly all actives have a fitted effect of over 55% in size
Target sequence (P08659 whole entry, looked up): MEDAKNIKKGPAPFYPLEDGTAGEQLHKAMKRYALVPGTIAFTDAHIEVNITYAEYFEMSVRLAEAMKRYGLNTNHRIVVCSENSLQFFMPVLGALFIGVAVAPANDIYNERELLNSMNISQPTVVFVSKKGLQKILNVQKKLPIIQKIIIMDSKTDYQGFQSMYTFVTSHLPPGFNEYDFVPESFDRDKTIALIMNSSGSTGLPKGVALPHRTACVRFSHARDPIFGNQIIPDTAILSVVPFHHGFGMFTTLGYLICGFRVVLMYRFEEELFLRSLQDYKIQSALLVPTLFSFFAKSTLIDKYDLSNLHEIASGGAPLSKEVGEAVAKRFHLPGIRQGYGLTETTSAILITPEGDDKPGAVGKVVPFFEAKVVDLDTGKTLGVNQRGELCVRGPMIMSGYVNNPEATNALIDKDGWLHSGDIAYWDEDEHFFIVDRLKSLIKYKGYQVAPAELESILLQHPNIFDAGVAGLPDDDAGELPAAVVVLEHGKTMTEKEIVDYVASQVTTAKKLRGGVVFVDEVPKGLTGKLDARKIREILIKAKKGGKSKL
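Biochemical qHTS of compounds, final roughly 60 µM downward over six points, against 10 nM purified firefly luciferase using Km concentrations of substrates (10 uM D-luciferin, 10 uM ATP) in Tris acetate pH 7.5 buffer; luminescence output.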
Rab9 prom act = Rab9 promoter activation | Huh7 Rab9 promoter-luciferase reporter, luminescence, 24 h | Potency, µM (titrated, usually from 9.22 µM), usual class: activators | 320,000 compounds, 2.8% hits | AID 485297; further: nearly all actives have a fitted effect of over 60% in size
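Promoter activation is measured as luciferase luminescence in Huh7 cells stably transfected with a Rab9 promoter–luciferase construct, following 24 h compound exposure at 37 °C and 10 min reagent incubation at ambient temperature.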
NPC1 prom act = NPC1 promoter activation. 320,000 compounds, 2.4% hits. Potency, µM (titrated, usually from 9.22 µM), usual class: activators. Huh7 NPC1 promoter luciferase reporter, 24 h; further: nearly all actives have a fitted effect of over 60% in size
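In 1536-well qHTS, Huh7 cells harboring an NPC1 promoter–luciferase construct received compound for 24 h; activation was quantified by luminescence following luciferase reagent addition.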
Numbers stand for hits; i = inactive; ? = inconclusive; nt = no result given; [ ] = dose if it differs, or a comment. The call rests on the fitted dose curve; in most records, active means well fitted curve in the direction sought with a large enough effect; inconclusive means small, poorly fitted or top-dose-only effect, or another doubt; inactive means no such curve, though single readings can be large; an effect the other way counts as inactive or inconclusive.

SMILES | KinaseGlo FLuc | ELG1 genotox | SMN2 splice up | FLuc modulator | Rab9 prom act | NPC1 prom act
C=CCSSSCC=C | i | nt | i | nt | nt | nt
CC(C)OC(=O)c1ccc(NC(=S)NC(=O)c2cncc(Br)c2)cc1 | nt | i | nt | i | i | i
CCCS(=O)(=O)Nc1cccc(-c2cn3c(n2)SCC3)c1 | nt | i | nt | i | i | i
COc1ccc(-c2onc(C)c2C)cc1S(=O)(=O)N1CCc2ccccc21 | nt | nt | nt | i | nt | nt
CCOC(=O)C1CCN(S(=O)(=O)c2cccc(-c3cn4cc(C)ccc4n3)c2)CC1 | i | i | i | 8.5µM | i | i
O=C(O)c1ccccc1C(=O)Nc1ccc(Br)c2cccnc12 | i | i | i | 23.9µM | i | i
O=C(O)c1ccccc1SCc1cn2cc(Br)ccc2n1 | i | ? | ? | 9.53µM | ? | ?
CN1CCN(c2ccc(NC(=O)COc3ccccc3Cl)cc2)CC1 | i | ? | i | ? | i | i
O=C(NC1CCCCCC1)c1c(O)c2ccccc2[nH]c1=O | i | ? | i | 2.7µM | ? | 1µM
Cn1ccc(C(=O)N/N=C/c2c[nH]c3ccccc23)n1 | nt | ? | nt | 15.1µM | ? | ?
CC1=NN(c2ccccc2)C(=O)C1C(=O)C(=O)Nc1ccc(F)cc1 (stereo not drawn) | nt | ? | nt | 9.53µM | 3.16µM | ?
S=C(Nc1ccc(N2CCOCC2)cc1)Nc1ccc2nc(-c3ccco3)c(-c3ccco3)nc2c1 | i | i | i | 15.1µM | i | i
O=c1c2ccccc2nc2ccc(NCc3ccco3)nn12 | i | ? | 14µM | 11µM | ? | ?
CCc1nn(CC(=O)Nc2ccc(N(CC)CC)cc2C)c(=O)c2cc3sccc3n12 | nt | nt | i | i | nt | nt
CCN(CC)c1ccc2cc(-c3nc4ccccc4n3C)c(=O)oc2c1 | i | ? | ? | 1.9µM | i | ?
COc1cc(Cl)ccc1OCc1cc(C(=O)N2CCCC(OC)C2)no1 (stereo not drawn) | nt | 5.8µM | nt | 5.4µM | 1.8µM | 2µM
CCc1nn(CC(=O)N2CCC(C)CC2)c(=O)c2cc3occc3n12 | nt | nt | nt | i | nt | nt
O=C(COc1cccc(Cl)c1)N1CCC(c2nc3ccccc3o2)CC1 | nt | nt | nt | i | nt | nt
COc1ccc(-n2nc3c(c2NC(=O)C(=O)NCc2ccccc2)CSC3)cc1 | nt | nt | nt | i | nt | nt
O=C(Nc1cccc(-c2nc3ccccc3s2)c1)c1cc(-n2cnnc2)ccc1Cl | nt | i | nt | 6.7µM | i | i
COc1ccc(/C=N/Nc2cc(C)nc(N3CCOCC3)n2)cc1OC | nt | i | nt | 6.7µM | i | i
COCCCCCCCCCCCC(=O)O | i | nt | i | nt | nt | nt
Clc1ccc2nc(-c3ccc(N4CCOCC4)cc3)c(Nc3ccccc3)n2c1 | nt | nt | i | ? | nt | nt
S=c1[nH]nc(CSCCOc2ccc(Cl)cc2Cl)o1 | nt | i | nt | 21.3µM | i | i
CCc1nnc(NC(=O)Nc2ccccc2OC)s1 | i | ? | ? | ? | i | i
SMILES | KinaseGlo FLuc | ELG1 genotox | SMN2 splice up | FLuc modulator | Rab9 prom act | NPC1 prom act
Cc1ccc(NC(=O)c2ccc(=O)n(Cc3ccccc3C)c2)c(C)c1 | nt | nt | nt | i | nt | nt
CCn1cc(C(=O)NC(C)c2ccccc2)c(=O)c2cc(S(=O)(=O)N3CCc4ccccc4C3)ccc21 (stereo not drawn) | nt | nt | i | i | nt | nt
CC1Oc2ccccc2N(CC(=O)NCc2ccccc2)C1=O (stereo not drawn) | i | ? | nt | ? | 4µM | ?
O=C(O)c1cccnc1SCc1cn2cc(Br)ccc2n1 | i | i | i | 23.9µM | i | i
O=C(N=Nc1ccc(NOC(=O)c2ccccc2Br)cc1)c1ccccc1O | i | i | i | 8.5µM | ? | ?
COc1ccc(/C=C2\SC(=O)N(CCNC(=O)C3CSC4(C)CCC(=O)N34)C2=O)cc1 (stereo not drawn) | nt | i | nt | 17µM | i | i
CCOc1ccccc1NC(=O)Nc1ccc2c(c1)OCO2 | nt | i | nt | 21µM | ? | i
COc1ccc(-n2c(=S)[nH]c3sc(-c4ccccc4)cc3c2=O)c(OC)c1 | nt | i | nt | 27µM | i | i
Cc1nn(CC(=O)N2CCN(c3ccccc3)CC2)c(=O)c2cc3sccc3n12 | nt | nt | i | i | nt | nt
O=C(Nc1nnc(S(=O)(=O)N2CCCCCC2)s1)c1ccccc1F | nt | i | nt | 17µM | i | i
Clc1ccc2oc(-c3ccccn3)nc2c1 | ? | ? | 16µM | i[2.3 µM] | 3.2µM | 2.5µM
Nc1nc(CSc2ccccc2)nc(N2CCCCC2)n1 | i | ? | 20µM | ? | ? | ?
CCc1ccc2oc(-c3ccc(C)c(NC(=O)c4ccc(C#N)cc4F)c3)nc2c1 | nt | nt | i | 16.9µM | nt | nt
COc1ccc(CN=C2NN=C(c3cccc(OC)c3)CS2)cc1 | i | i | 28µM | ? | ? | i
N#C/C(=C/c1ccc(N2CCCC2)c([N+](=O)[O-])c1)c1nc2ccccc2[nH]1 | i | i | i | 6.01µM | ? | ?
CC1(C)Cc2nc3sc4c(=O)n(Cc5ccccc5)cnc4c3cc2CS1 | i | i | i | i | i | i
O=C(Nc1ccc2nn(-c3ccccc3)nc2c1)c1cccnc1 | i | i | i | ? | ? | 3.5µM
O=C1CN(C(=O)c2ccc(S(=O)(=O)N3CCCC3)cc2)C(c2ccc(F)cc2)c2cc(Br)ccc2N1 (stereo not drawn) | nt | nt | i | i | nt | nt
CCCCC/C=C\C\C=C/C=C/C=C/[C@@H](O)[C@@H](O)CCCC(=O)O | i | nt | i | nt | nt | nt
O=C(O)/C=C/c1cccc(NC(=O)Nc2ccc([N+](=O)[O-])cc2)c1 | nt | i | nt | 7.6µM | i | i
CCOc1ccccc1NC(=O)CSc1nnc2[nH]c(=O)cc(-c3ccccc3)n12 | nt | nt | nt | 6.01µM | nt | nt
Cc1ccc(C)c(Nc2nc3c(S(=O)(=O)c4ccc(Br)cc4)nnn3c3ccsc23)c1 | nt | nt | nt | i | nt | nt
CCOc1ccc(-n2nc3ccc(NC(=O)c4ccc(C)cc4C)cc3n2)cc1 | nt | nt | i | i | nt | nt
Cc1c(C(=O)OCC(=O)N2CCC(C)CC2)oc2ccccc12 | nt | ? | nt | ? | i | i
Cc1ccccc1OCc1nnc(SCc2cc(=O)c3ccc(C)c(C)c3[nH]2)n1C | nt | nt | nt | i | nt | nt
SMILES | KinaseGlo FLuc | ELG1 genotox | SMN2 splice up | FLuc modulator | Rab9 prom act | NPC1 prom act
COCCNC(=O)COc1ccc(C)cc1C | i | i | i | i | i | i
COc1ccc(-c2nc(-c3ccncc3)no2)cc1 | nt | ? | nt | 2.1µM | 0.56µM | 0.5µM
COc1cc(Cl)c(C)cc1NC(=O)c1cc2c(Cl)nc3ccc(C)cc3c2s1 | nt | nt | i | i | nt | nt
O=C(O)Cc1ccc(NC(=O)Nc2ccc(Br)cc2)cc1 | i | i | nt | 6.7µM | i | i
CN1CCN(c2ccc(-c3cccc(NC(=O)COc4ccccc4)c3)nn2)CC1 | nt | 2.6µM | nt | 1.5µM | 1.6µM | 1.6µM
COc1ccc(/C=C/C=N/NC(=O)COc2ccc(OC)cc2)cc1 | i | i | i | 4.8µM | i | i
CCOc1ccc(-c2nc(-c3cccnc3)no2)cc1 | i | ? | 1µM | 0.95µM | 0.56µM | 0.63µM
CCn1cc(C(=O)OCC(=O)c2ccccc2)c(=O)c2ccc(C)nc21 | i | i | i | i | i | i
